Fluor 339 460: intrinsic fluorescence of library compounds, ex339/em460 – biochemical, MLSMR library, data from DPM-DC assay, artefact control, profiling panel. fluorescence fold increase at 10 µM. compound autofluorescence, ex339/em460 nm, NADH buffer; active compounds read high; 1 = no-compound wells, NADH background. 65,000 tested, 5.5% active;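 active means at 10 µM, mean starting fluorescence two-fold or more over control wells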;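 further: signal is the first read of a kinetic run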
NADH coupling: inhibitors of enzymes used to reach an NAD/NADH endpoint. coupled PK/LDH NADH assays, four targets. IC50, µM (series often up to 10 µM), inactives show top-dose inhibition. 65,000 tested, 0.02% active;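 active means single-dose screening hits from any of four coupled enzyme assays that gave an IC50 when retested across doses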;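 further: the DPM-DC format reads NADH fluorescence rather than 340 nm absorbance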
PMK inhibit: S. pneumoniae PMK inhibition | AID 539 | 65,000 tested, 0.49% active | purified PMK, PK/LDH-coupled NADH absorbance 340 nm | inhibition, % at 10 µM;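 active means top-ranked compounds by inhibition in the single 10 µM screen, taking a fixed number of the strongest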;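 further: 0% = full reaction with DMSO carrier and 100% = background rate without enzyme reaction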
A340 absorber: compounds absorbing at 340 nm | compound absorbance at 340 nm, fold over control | fold change at 10 µM | 65,000 tested, under 10 active | AID 708;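 active means at 10 µM dose, initial 340 nm absorbance at least 2 fold that of control wells; inactive means change under 2 fold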;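 further: initial absorbance extrapolated from kinetic A340 decline of NADH oxidation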
Spn DPM-DC inh: blocks S. pneumoniae diphosphomevalonate decarboxylase | purified DPM-DC, PK/LDH coupled NADH fluorescence | calls only at 10 µM | 65,000 tested, 0.49% active;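 active means the 320 compounds with the highest percent inhibition in the single-dose primary screen, excluding strongly autofluorescent ones, cut at about 32% in these data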;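 further: kinetic rate of NADH fluorescence loss reporting ADP formed by the decarboxylase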
MK inhibit: inhibitors of Streptococcus pneumoniae mevalonate kinase; 65,000 tested, 0.48% active; purified MK, PK/LDH-coupled NADH absorbance 340 nm; inhibition, % at 10 µM; AID 555;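 active means ranked among the strongest by inhibition in the single 10 µM screen, a fixed top-ranked set picked for dose follow-up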
Active calls of the source: *; i = inactive; nt = no result shown; + = active, no number. Compounds with a hit are over-represented: about 6.5% of the library has one in this group of screens.

SMILES	Fluor 339 460	NADH coupling	PMK inhibit	A340 absorber	Spn DPM-DC inh	MK inhibit
CCC(=O)N(Cc1ccc2c(c1)OCO2)Cc1cc2cc(OC)ccc2[nH]c1=O	1.7	15%	18	1	i	17
O=S(=O)(c1cccc(-c2cn3cccnc3n2)c1)N1CCCCCC1	3.6*	9%	12	1.1	nt	5
CCn1c(C)c(CCC(=O)O)c(=O)n2nc(-c3ccccc3OC)cc12	3.1*	3%	11	1	nt	6
CC(C)c1nnc(NC(=O)c2cccs2)s1	1	3%	4	1.1	i	6
O=C(Cn1cnc2ccccc21)Nc1cc(C(F)(F)F)ccc1N1CCOCC1	1.1	5%	14	1	i	0
Cc1cc(N(C)C)c(C#N)c(N2CCOCC2)n1	1.1	5%	3	1	i	11
COC(=O)c1cc2oc(C)cc2n1CC(=O)Nc1ccc(OC)c(OC)c1OC	1.1	6%	8	1	i	7
Cc1cc(NC(=O)CSc2nnc(Cc3ccccc3)o2)no1	1	1%	0	1	i	4
CCN(CC)c1ccc(C2C(C(=O)OCCOC)=C(C)NC3=C2C(=O)CCC3)cc1 (stereo unspecified)	1.4	7%	3	1.1	i	13
CCN(CC)CCOc1cc2c(nn1)Oc1ccccc1N2C	3.8*	11%	13	1.1	nt	9
c1ccc(Cc2nnc3sc(-c4ccc5c(c4)OCO5)nn23)cc1	3.5*	5%	4	1.1	nt	6
COc1ccc2[nH]c(=O)c3c(c2c1)OC(C)(C)C=C3	2.5*	14%	13	1.1	i	1
COCCCn1c(=N)c(C(=O)NCc2ccc3c(c2)OCO3)cc2c(=O)n3ccccc3nc21	1.2	0%	0	1.1	i	1
COc1ccc(CCN2CC(O)=C(c3nc4ccccc4c(=O)[nH]3)C2=N)cc1OC	2.3*	4%	10	1	nt	9
CCOC(=O)CSc1nc(N)c2c3c(sc2n1)CCCC3	1.1	2%	7	0.99	i	1
COc1ccc(NC(=O)CN2c3cccc4cccc(c34)S2(=O)=O)cc1	2.3*	5%	13	1	i	0
Cc1nc(N2CCN(C(=O)c3ccc(Cl)cc3)CC2)c(C#N)c2c1COC(C)(C)C2	2.3*	5%	8	1	nt	2
CN(C)c1ccc(NC(=O)c2cc3c(=O)n4ccccc4nc3n2C)cc1	1.7	6%	7	1	i	8
COc1ccc(-c2cc(C(=O)Nc3cnn(Cc4ccccc4C)c3)no2)cc1OC	2.4*	12%	23	1	i	0
CCOC(=O)c1cc2c(=O)n3ccccc3nc2n(Cc2ccc(Cl)cc2)c1=N	2.3*	3%	6	1	i	1
COc1cccc(N(CC(=O)N2CCN(C)CC2)S(=O)(=O)c2ccc(C)cc2)c1	1.1	9%	8	1	i	7
CC1=C(C(=O)OCC2CCCO2)C(c2ccccc2OC(C)C)C2=C(CC(c3ccco3)CC2=O)N1 (stereo unspecified)	3.3*	6%	8	1	nt	4
O=c1nc2c(-c3ccccc3F)n[nH]n2c2ccccc12	5.1*	1%	0	1	nt	2
COC(=O)c1cc(-c2cccc(OC)c2)on1	1.1	4%	10	0.96	i	3
O=C(OCC(=O)N1CCN(C(=O)COC(=O)c2ccncc2)CC1)c1ccncc1	1.2	2%	5	1	i	0
CCOC(=O)C1CCCN(c2ncnc3c2cnn3-c2cccc(C)c2)C1 (stereo unspecified)	1.1	5%	15	1	i	0
Cc1ccc(-n2c(O)c(/C=N/n3cnnc3)c3ccccc3c2=O)cc1	2.2*	2%	0	1.1	nt	3
Cc1ccc(Nc2nc(OC(C(F)(F)F)C(F)(F)F)nc(N3CCOCC3)n2)cc1	1.1	5%	3	1	i	9
Cc1ccc(-c2cc(C(F)(F)F)c(C#N)c(SCCC#N)n2)o1	3.7*	5%	2	1.1	nt	8
